# Results filed as inconclusive are left out. Activity calls are given as the source filed them. Rule for the calls, unless noted: active = hit-call score of the fitted dose curve at least 0.9, where 1 is the maximum; inconclusive = response in the unintended direction; inactive = score below 0.9.
# Assays:
# [1] = molecular target: human RAR-related Orphan Receptor gamma (RORg), RORC (gene 6097) (UniProt P51449); test: ATG_RORg_TRANS: Attagene TRANS-FACTORIAL HepG2 Assay for human RAR-related Orphan Receptor gamma (RORg) (AID 2283011)
# How it was run: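 First, HepG2 liver cells were transfected with GAL4-UAS-driven reporter constructs and the RORg-Gal4 fusion. Next, they were treated with chemical for 24 h. Finally, reporter mRNA was quantified by RT-PCR and capillary electrophoresis, with upward activity fitted against DMSO.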
# [2] = molecular target: Retinoic acid receptor RXR-alpha (Homo sapiens) (UniProt P19793); test: ATG_RXRa_TRANS: Attagene TRANS-FACTORIAL HepG2 Assay for human Retinoid X Receptor alpha (RXRa) (AID 2283012)
# How it was run: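 HepG2 cells transiently transfected with multiplexed GAL4-UAS reporter units and chimeric NR-GAL4 fusions, dosed 24 h. Reporter mRNA measured by RT-PCR, FAM labelling, HpaI digestion and capillary electrophoresis; gain-of-signal fitted relative to DMSO baseline.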
# [3] = molecular target: human Retinoid X Receptor beta (RXRb), RXRB (gene 6257) (UniProt P28702); test: ATG_RXRb_TRANS: Attagene TRANS-FACTORIAL HepG2 Assay for human Retinoid X Receptor beta (RXRb) (AID 2283013)
# How it was run: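 HepG2 cells transiently transfected with multiplexed reporter units driven by GAL4-UAS and exogenous chimeric NR-Gal4 proteins; treated 24 h. Reporter mRNA measured by RT-PCR, 6-FAM labelling and capillary electrophoresis; gain-of-signal fitted versus DMSO baseline.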
# [4] = molecular target: human Thyroid Receptor alpha (THRa1), THRA (gene 7067) (UniProt P10827); test: ATG_THRa1_TRANS: Attagene TRANS-FACTORIAL HepG2 Assay for human Thyroid Receptor alpha (THRa1) (AID 2283014)
# How it was run: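 Reporter transcript induction, read by capillary electrophoresis of 6-FAM-labelled RT-PCR products, reflects activity of a transfected THRa1-Gal4 fusion in HepG2 liver cells. Cells were dosed for 24 h; activity was fitted in the positive direction against DMSO.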
# [5] = read-out: E-selectin (Homo sapiens) (UniProt P16581); test: BSK_3C_Eselectin: BioMAP Diversity Plus: 3C Assay for Eselectin Biomarker Activity (AID 2283015; active = hit-call score of the fitted dose curve at least 0.9, where 1 is the maximum; inactive = score below 0.9;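 note: cell surface E-selectin protein quantified by ELISA 24 h after dosing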); conditions: primary human endothelial cells (HUVEC); actives raise or lower the signal
# How it was run: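 ELISA read-out of E-selectin on endothelial monolayers after 24 h chemical treatment. Human umbilical vein primary cells served as the system, with DMSO defining baseline activity for bidirectional fitting.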
# [6] = read-out: Interleukin-1 alpha (IL1a), IL1A (gene 3552); test: BSK_BE3C_IL1a: BioMAP Diversity Plus: BE3C Assay for Interleukin-1 alpha (IL1a) Biomarker Activity (AID 2283016; active = hit-call score of the fitted dose curve at least 0.9, where 1 is the maximum; inactive = score below 0.9); conditions: primary human bronchial epithelial cells; actives raise or lower the signal
# How it was run: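 Human primary bronchial epithelial cells (BE3C system) were dosed with compound and IL-1a measured by ELISA 24 h later. Activity was fitted bidirectionally against DMSO baseline; cytotoxicity was tracked in parallel cultures by SRB total-protein staining.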
# [7] = read-out: Monocyte Chemoattractant Protein-1 (MCP1), CCL2 (gene 6347); test: BSK_3C_MCP1: BioMAP Diversity Plus: 3C Assay for Monocyte Chemoattractant Protein-1 (MCP1) Biomarker Activity (AID 2283017; active = hit-call score of the fitted dose curve at least 0.9, where 1 is the maximum; inactive = score below 0.9); conditions: primary human endothelial cells (HUVEC); actives raise or lower the signal
# How it was run: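 ELISA read-out of MCP-1 from human umbilical vein endothelial cell cultures harvested 24 h post-dosing. Gain or loss of signal was fitted relative to DMSO.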
# [8] = read-out: Human Leukocyte Antigen - DR isotype (HLADR), HLA-DRA (gene 3122); test: BSK_3C_HLADR: BioMAP Diversity Plus: 3C Assay for Human Leukocyte Antigen - DR isotype (HLADR) Biomarker Activity (AID 2283019; active = hit-call score of the fitted dose curve at least 0.9, where 1 is the maximum; inactive = score below 0.9;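 note: ELISA of cell-surface HLA-DR on HUVEC 24 h after dosing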); conditions: primary human endothelial cells (HUVEC); actives raise or lower the signal
# How it was run: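 ELISA readout of surface HLA-DR on human umbilical vein endothelium, taken 24 h after chemical treatment. Gain- and loss-of-signal were both fitted relative to DMSO.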
# Chain of E-selectin (Homo sapiens) (P16581 whole entry, looked up): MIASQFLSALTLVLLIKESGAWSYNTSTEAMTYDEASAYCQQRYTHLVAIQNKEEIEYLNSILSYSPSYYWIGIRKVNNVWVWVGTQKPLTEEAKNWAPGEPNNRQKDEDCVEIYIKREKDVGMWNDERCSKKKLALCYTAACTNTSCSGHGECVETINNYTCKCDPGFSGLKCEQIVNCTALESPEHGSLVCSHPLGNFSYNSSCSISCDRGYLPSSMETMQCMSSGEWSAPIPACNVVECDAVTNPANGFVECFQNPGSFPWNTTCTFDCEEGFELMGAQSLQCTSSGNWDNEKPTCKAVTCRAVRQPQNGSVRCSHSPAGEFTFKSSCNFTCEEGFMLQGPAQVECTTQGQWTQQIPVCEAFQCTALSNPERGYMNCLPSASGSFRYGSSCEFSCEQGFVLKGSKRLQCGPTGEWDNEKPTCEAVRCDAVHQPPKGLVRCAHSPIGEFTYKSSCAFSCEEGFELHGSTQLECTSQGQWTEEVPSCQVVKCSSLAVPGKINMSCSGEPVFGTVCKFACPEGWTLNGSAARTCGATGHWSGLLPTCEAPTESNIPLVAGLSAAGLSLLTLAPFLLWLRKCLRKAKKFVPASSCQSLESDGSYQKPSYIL
# Chain of human Thyroid Receptor alpha (THRa1), THRA (gene 7067) (P10827 whole entry, looked up, the tested form may be a part): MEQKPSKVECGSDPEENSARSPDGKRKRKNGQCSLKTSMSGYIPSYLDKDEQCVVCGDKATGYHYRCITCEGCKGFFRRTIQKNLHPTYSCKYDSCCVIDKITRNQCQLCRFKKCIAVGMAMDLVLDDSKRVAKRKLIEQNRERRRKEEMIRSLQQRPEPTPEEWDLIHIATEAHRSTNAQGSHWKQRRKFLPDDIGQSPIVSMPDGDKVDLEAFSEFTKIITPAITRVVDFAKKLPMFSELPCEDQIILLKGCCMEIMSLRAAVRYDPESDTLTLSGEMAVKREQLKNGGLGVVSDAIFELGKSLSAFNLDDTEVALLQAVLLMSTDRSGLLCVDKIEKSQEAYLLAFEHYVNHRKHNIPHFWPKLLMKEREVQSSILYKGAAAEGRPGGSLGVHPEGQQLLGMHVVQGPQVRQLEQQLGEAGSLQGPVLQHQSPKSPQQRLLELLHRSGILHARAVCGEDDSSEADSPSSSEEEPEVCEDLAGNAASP
# Chain of human Retinoid X Receptor beta (RXRb), RXRB (gene 6257) (P28702 whole entry, looked up, the tested form may be a part): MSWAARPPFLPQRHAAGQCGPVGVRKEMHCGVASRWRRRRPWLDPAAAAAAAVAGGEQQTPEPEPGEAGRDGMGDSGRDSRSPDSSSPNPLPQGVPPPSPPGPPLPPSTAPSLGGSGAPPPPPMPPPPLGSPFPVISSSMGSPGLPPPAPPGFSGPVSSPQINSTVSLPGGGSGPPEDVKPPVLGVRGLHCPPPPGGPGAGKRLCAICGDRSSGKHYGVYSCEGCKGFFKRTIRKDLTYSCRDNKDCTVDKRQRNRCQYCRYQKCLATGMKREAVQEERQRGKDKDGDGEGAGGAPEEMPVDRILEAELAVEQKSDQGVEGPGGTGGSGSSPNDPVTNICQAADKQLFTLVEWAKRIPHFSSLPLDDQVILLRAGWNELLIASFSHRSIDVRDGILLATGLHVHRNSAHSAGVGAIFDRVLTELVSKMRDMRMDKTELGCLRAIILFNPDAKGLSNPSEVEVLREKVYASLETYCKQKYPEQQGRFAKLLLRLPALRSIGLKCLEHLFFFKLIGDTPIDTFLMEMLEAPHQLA
# Chain of human RAR-related Orphan Receptor gamma (RORg), RORC (gene 6097) (P51449 whole entry, looked up, the tested form may be a part): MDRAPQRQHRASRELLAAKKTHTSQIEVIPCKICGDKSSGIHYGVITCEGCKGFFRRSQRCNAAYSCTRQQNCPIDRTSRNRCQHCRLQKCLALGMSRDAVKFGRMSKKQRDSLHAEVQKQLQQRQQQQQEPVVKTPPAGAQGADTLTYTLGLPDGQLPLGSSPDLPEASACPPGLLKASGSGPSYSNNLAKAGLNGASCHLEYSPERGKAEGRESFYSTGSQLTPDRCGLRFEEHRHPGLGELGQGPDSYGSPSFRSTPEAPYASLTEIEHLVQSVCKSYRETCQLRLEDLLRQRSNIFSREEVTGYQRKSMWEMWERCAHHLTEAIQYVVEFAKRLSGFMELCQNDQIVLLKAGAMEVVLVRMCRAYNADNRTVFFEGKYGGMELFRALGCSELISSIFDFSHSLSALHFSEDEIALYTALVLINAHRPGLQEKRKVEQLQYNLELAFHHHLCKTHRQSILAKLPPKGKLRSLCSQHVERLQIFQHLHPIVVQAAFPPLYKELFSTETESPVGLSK
# Chain of Retinoic acid receptor RXR-alpha (Homo sapiens) (P19793 whole entry, looked up, the tested form may be a part): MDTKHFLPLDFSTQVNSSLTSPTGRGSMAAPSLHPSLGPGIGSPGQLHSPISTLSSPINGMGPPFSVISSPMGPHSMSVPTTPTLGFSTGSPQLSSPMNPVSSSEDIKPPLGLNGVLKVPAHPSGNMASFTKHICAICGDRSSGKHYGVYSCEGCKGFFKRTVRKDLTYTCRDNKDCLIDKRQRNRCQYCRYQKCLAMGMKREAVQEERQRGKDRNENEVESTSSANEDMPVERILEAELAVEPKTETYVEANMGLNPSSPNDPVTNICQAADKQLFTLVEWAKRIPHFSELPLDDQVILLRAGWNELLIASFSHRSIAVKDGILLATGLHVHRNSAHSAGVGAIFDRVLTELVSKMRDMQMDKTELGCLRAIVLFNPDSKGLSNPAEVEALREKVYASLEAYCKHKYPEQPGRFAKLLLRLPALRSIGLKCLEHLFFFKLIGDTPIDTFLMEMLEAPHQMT
smiles,measurement,setting,value
COC(C=C(C)CCC=C(C)C)OC,outcome,[1],inactive
same,outcome,[2],inactive
same,outcome,[3],inactive
C=C(C)OC(C)=O,outcome,[1],inactive
CC(=O)/C=C/C1C(C)=CCCC1(C)C (stereo not drawn),outcome,[1],inactive
same,outcome,[2],inactive
same,AC50,[3],31.3 µM (active)
same,outcome,[4],inactive
CCC[Si](OC)(OC)OC,outcome,[1],inactive
same,outcome,[2],inactive
same,outcome,[3],inactive
same,outcome,[4],inactive
Fc1ccc(Br)cc1,outcome,[1],inactive
same,outcome,[2],inactive
same,AC50,[3],156 µM (active)
same,outcome,[5],inactive
same,outcome,[6],inactive
same,outcome,[7],inactive
same,outcome,[8],inactive
C=CCCCCCCCCOC(C)=O,outcome,[1],inactive
same,outcome,[2],inactive
same,outcome,[3],inactive
same,outcome,[4],inactive
CN1CCN(C)CC1,outcome,[1],inactive
same,outcome,[2],inactive
same,outcome,[4],inactive
Nc1ncnc2nc[nH]c12,outcome,[1],inactive
same,outcome,[2],inactive
same,outcome,[4],inactive
CCCCCCCCCCCCCC(=O)OC(C)C,outcome,[1],inactive
same,outcome,[2],inactive
same,outcome,[3],inactive
same,outcome,[4],inactive
N#Cc1ccc(C2CCCc3cncn32)cc1 (stereo not drawn),outcome,[1],inactive
same,outcome,[2],inactive
CC(C)=CCl,outcome,[1],inactive
same,outcome,[2],inactive
same,outcome,[4],inactive
CCc1cccc(C)c1N,outcome,[1],inactive
same,outcome,[2],inactive
same,outcome,[3],inactive
CC(CCC(=O)O)(c1ccc(O)cc1)c1ccc(O)cc1,outcome,[1],inactive
same,outcome,[2],inactive
same,outcome,[4],inactive
same,outcome,[5],inactive
same,outcome,[6],inactive
same,outcome,[8],inactive
CCCCCCCCCC[N+](C)(CCCCCCCCCC)CCC[Si](OC)(OC)OC,outcome,[1],inactive
same,outcome,[2],inactive
same,outcome,[3],inactive
same,outcome,[4],inactive
Clc1cccnc1,outcome,[1],inactive
same,outcome,[2],inactive
same,outcome,[4],inactive
CCCC(CC)c1ccccc1 (stereo not drawn),outcome,[1],inactive
same,outcome,[2],inactive
same,AC50,[3],66.4 µM (active)
same,outcome,[4],inactive
C[Si]1(C)O[Si](C)(C)O[Si](C)(C)O[Si](C)(C)O[Si](C)(C)O1,outcome,[1],inactive
same,outcome,[2],inactive
same,outcome,[4],inactive
Cc1ccc(S(=O)(=O)N=C=O)cc1,outcome,[1],inactive
same,outcome,[2],inactive
same,outcome,[3],inactive
CCCCCCCCCCCCC,outcome,[1],inactive
same,outcome,[2],inactive
same,outcome,[3],inactive
same,outcome,[4],inactive
O=S(=O)(O)c1ccc(Nc2nc(Nc3ccc(C=Cc4ccc(Nc5nc(Nc6ccc(S(=O)(=O)O)cc6)nc(N(CCO)CCO)n5)cc4S(=O)(=O)O)c(S(=O)(=O)O)c3)nc(N(CCO)CCO)n2)cc1,outcome,[1],inactive
same,outcome,[2],inactive
same,outcome,[3],inactive
O=C(Cl)c1c(Cl)c(Cl)c(C(=O)Cl)c(Cl)c1Cl,outcome,[1],inactive
same,outcome,[2],inactive
same,AC50,[3],100 µM (active)
same,outcome,[5],inactive
same,outcome,[6],inactive
same,outcome,[7],inactive
same,outcome,[8],inactive

# — PubChem BioAssay (EPA / NIEHS)
